# Experimental data published in PubChem BioAssay (EPA / NIEHS).
# Calls of active or inactive are those of the source. The calls were made as follows: active = hit-call score of the fitted dose curve at least 0.9, where 1 is the maximum; inactive = score below 0.9.
# Assay: ATG_Oct_MLP_CIS: Attagene CIS-FACTORIAL HepG2 Assay for human Octamer-Binding Transcription Factor (Oct) (AID 2282993)
# Conditions: HepG2 Attagene cis-factorial Oct reporter, mRNA; actives raise or lower the signal
# Description: ATG_CIS is a cell-based, multiplexed-readout assay that uses HepG2, a human liver cell line, with measurements taken at 24 hours after chemical dosing in a 24-well plate.ATG_Oct_MLP_CIS is one of 52 assay component(s) measured or calculated from the ATG_CIS assay. It is designed to make measurements of mRNA induction, a form of inducible reporter, as detected with fluorescence intensity signals by Reverse transcription polymerase chain reaction (RT-PCR) and Capillary electrophoresis technology.Data from the assay component ATG_Oct_MLP_CIS was analyzed into 1 assay endpoint. This assay endpoint, ATG_Oct_MLP_CIS, was analyzed with bidirectional fitting relative to DMSO as the negative control and baseline of activity. Using a type of inducible reporter, measures of mRNA for gain or loss-of-signal activity can be used to understand the reporter gene at the transcription factor-level as they relate to the gene POU2F1. Furthermore, this assay endpoint can be referred to as a primary readout, because this assay has produced multiple assay endpoints where this one serves a reporter gene function. To generalize the intended target to other relatable targets, this assay endpoint is annotated to the dna binding intended target family, where the subfamily is POU domain protein.
# Human liver HepG2 cells are transiently transfected with multiple reporter transcription units (MRTUs) in 6-well plates using FuGene 6 reagent (Roche; 3 ml FuGene/1 mg DNA). The MRTU constructs are regulated by a cis-regulating element (promoter). […] A major difference between the CIS and TRANS system is that in CIS activities of endogenous TFs are measured, whereas the TRANS assay evaluates changes in activities of exogenous, chimeric NR-Gal4 proteins. […] At the end of 24 hour incubation, total RNA was isolated using TriZol reagent (Invitrogen). The isolated RNA is then reverse-transcribed using oligo(dT) primer and Mo-MLV reverse transcriptase (Invitrogen) with DNAse I (Ambion) treatment for 30 min. The one-tenth of the produced cDNA was amplified by PCR using Taq DNA polymerase (Invitrogen) and two reporter sequence-specific primers. The PCR products were fluorescently labeled by primer extension with 6-arboxyfluorescein (6-FAM) 5'-labeled reporter sequence-specific primer (2 min at 95 C, 20 s at 68 C and 10 min at 72 C) and these products were digested with 5U of HpaI (New England Biolabs) for 2h at 37 C. The fragments were purified using Qiaquick PCR columns (Qiagen), analyzed on an ABI 3130xL genetic analyzer (Applied Biosystems) with peak positions identified by using a set of X-rhodamine (ROX)-labeled MapMarker1000 molecular weight standards (BioVentures). The raw capillary electrophoresis data was processed using Attagraph software (Attagene).
Compound,outcome,AC50
COc1cc(OC)c(OC)cc1C=O,inactive,
CCCCNP(N)(N)=S,inactive,
[CH3][Sn]([CH3])([Cl])[Cl],inactive,
O=c1c2ccccc2c(=O)c2c1cc(Cl)c1[nH]c3c([nH]c12)c(Cl)cc1c(=O)c2ccccc2c(=O)c13,inactive,
CC(C)C#N,inactive,
CC(O)CN(CC(C)O)CC(C)O (stereo not given),inactive,
CNC(=N[N+](=O)[O-])NCC1CCOC1 (stereo not given),inactive,
O=[N+]([O-])c1ccc(Cl)cc1,inactive,
CCC[N+](=O)[O-],inactive,
[N-]=[N+]=CC(=O)OC[C@H](N)C(=O)O,inactive,
CNC(=O)Oc1cc(C)c(SC)c(C)c1,,68.7 µM (active)
BrCBr,inactive,
C=CC(=O)OCCO,,100 µM (active)
O=CNC(N1CCN(C(NC=O)C(Cl)(Cl)Cl)CC1)C(Cl)(Cl)Cl (stereo not given),inactive,
N#CCNCC#N,inactive,
CCC(=O)c1ccc(Cl)cc1,inactive,
C[N+](C)(C)CC(=O)O,inactive,
O=C(O)COc1ccccc1,inactive,
CCCCCCCCCCCCCCCC[N+](C)(C)C,,26.8 µM (active)
O=C(CCl)c1ccccc1,inactive,

Compound,outcome,AC50
C=CC(=O)OC,inactive,
C=CC(=O)OCCCCOC(=O)C=C,,37.7 µM (active)
Cc1cc(C)c(C2=C(OC(=O)CC(C)(C)C)C3(CCCC3)OC2=O)c(C)c1,,128 µM (active)
ClC1=C(Cl)[C@]2(Cl)[C@@H]3[C@@H](Cl)[C@H](Cl)C[C@@H]3[C@@]1(Cl)C2(Cl)Cl,inactive,
CCCCCc1cc(O)cc(O)c1,,60.8 µM (active)
CC(C)(c1cc(Cl)c(O)c(Cl)c1)c1cc(Cl)c(O)c(Cl)c1,inactive,
CCOC(=O)NC(=S)Nc1ccccc1NC(=S)NC(=O)OCC,inactive,
CCC(C)c1cc([N+](=O)[O-])cc([N+](=O)[O-])c1OC(=O)C=C(C)C (stereo not given),,25.8 µM (active)
CC(C)C(=O)Cl,inactive,
O=C1Nc2ccc(Cl)cc2C(c2ccccc2)=NC1O (stereo not given),inactive,
Nc1ccc(-c2ccc(N)c(N)c2)cc1N,inactive,
CC(C)(C)C(=O)CCl,inactive,
NNc1ccccc1,inactive,
CCCCCCCCCCCC#N,,141 µM (active)
CC(=O)c1cc2c(cc1C)C(C)(C)C(C)CC2(C)C (stereo not given),,64.3 µM (active)
CCC(C)(C)O,inactive,
c1cc(OCC2CO2)ccc1Cc1ccc(OCC2CO2)cc1 (stereo not given),,25.3 µM (active)
C[C@]12CC[C@H]3[C@@H](CC[C@@]45O[C@@H]4C(O)=C(C#N)C[C@]35C)[C@@H]1CC[C@@H]2O,,63.3 µM (active)
C=C(Cl)CCl,inactive,
CC(C)c1ccc(O)cc1,inactive,
